Most compounds without a hit are left out; they make up all but 9.7% or so of the library.
WNV NS2B-NS3 inh – inhibitors of WNV NS2B-NS3 protease, primary screen, biochemical, fluorogenic substrate. hit rate 0.18% among 65,000. fluorogenic substrate Ex360/Em465; stronger effect = lower value. AID 577, 2007. z-score (no concentration beside the values); in the data active = z-score below about -3
BAP1 block – inhibitors of BAP1 deubiquitinase, primary screen, biochemical, Ub-AMC fluorescence, kinetic. recombinant BAP1, Ub-AMC hydrolysis fluorescence kinetic; stronger effect = lower value. calls only at 20 µM. hit rate 0.48% among 72,000. AID 436, 2006;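 active = activity remaining at or below 50% of control, provided the compound also passes the data quality filters; inactive = the rest, including low values that fail the filters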
Target sequence (Q92560 whole entry, looked up): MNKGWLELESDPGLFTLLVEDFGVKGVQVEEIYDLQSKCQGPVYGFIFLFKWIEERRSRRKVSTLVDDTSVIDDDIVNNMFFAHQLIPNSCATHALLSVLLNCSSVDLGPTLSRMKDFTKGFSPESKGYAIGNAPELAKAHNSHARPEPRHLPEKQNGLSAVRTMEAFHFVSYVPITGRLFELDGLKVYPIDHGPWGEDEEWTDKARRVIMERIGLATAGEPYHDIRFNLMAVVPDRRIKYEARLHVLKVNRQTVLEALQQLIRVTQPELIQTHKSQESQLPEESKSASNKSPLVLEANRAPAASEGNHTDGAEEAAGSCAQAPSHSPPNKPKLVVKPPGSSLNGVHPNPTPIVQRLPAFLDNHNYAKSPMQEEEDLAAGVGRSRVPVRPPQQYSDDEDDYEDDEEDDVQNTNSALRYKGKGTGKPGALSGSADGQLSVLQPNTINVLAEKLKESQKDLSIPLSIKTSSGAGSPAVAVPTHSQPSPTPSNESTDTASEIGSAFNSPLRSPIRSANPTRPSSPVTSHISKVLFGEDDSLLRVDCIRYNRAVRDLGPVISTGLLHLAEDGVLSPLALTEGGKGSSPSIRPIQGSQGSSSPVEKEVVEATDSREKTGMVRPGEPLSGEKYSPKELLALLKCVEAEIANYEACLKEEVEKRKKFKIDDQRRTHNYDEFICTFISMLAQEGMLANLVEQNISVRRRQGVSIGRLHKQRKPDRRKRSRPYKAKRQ
Autofluor 339 – intrinsic fluorescence of library compounds, ex339/em460 – biochemical, MLSMR library, data from DPM-DC assay, artefact control, profiling panel. compound autofluorescence, ex339/em460 nm, NADH buffer; stronger effect = higher value; 1 = no-compound wells, NADH background. hit rate 5.5% among 65,000. fluorescence fold increase at 10 µM;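 active = at 10 µM, mean starting fluorescence two-fold or more over control wells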;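 also: signal is the first read of a kinetic run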
M1 antag – antagonists of rat M1 muscarinic receptor. Muscarinic acetylcholine receptor M1 (Rattus norvegicus), P08482. CHO-M1 cells, Fluo-4 calcium, ACh EC80 antagonist mode; stronger effect = lower value. B-score at 10 µM. hit rate 3.4% among 64,000. AID 628, 2007;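 active = calcium fluorescence response, raw or row-and-column corrected B-score, differing from the plate sample mean either way at a set confidence level, mostly lower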
A340 absorber – compound light absorbance at 340 nm, profiling panel, artefact control, biochemical, MLSMR library, data from PS, PMK, MK assays; AID 708, 2007; compound absorbance at 340 nm, fold over control; 65,000 tested, under 10 active; fold change at 10 µM;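 active = at 10 µM dose, initial 340 nm absorbance at least 2 fold that of control wells; inactive = change under 2 fold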;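 also: initial absorbance extrapolated from kinetic A340 decline of NADH oxidation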
M1 ag – M1 muscarinic receptor agonists, primary screen, CHO-M1 cells, Fluo-4 calcium, agonist mode. Muscarinic acetylcholine receptor M1. Fluo-4 calcium fluorescence; stronger effect = higher value. B-score at 10 µM. hit rate 3% among 64,000. AID 626, 2007;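 active = fluorescence rise, raw or as B-score row- and column-corrected plate score, outside the 99.7% band of its plate's samples, either direction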
M1 antag conf – rat M1 muscarinic receptor antagonists, confirmation, CHO cells, Fluo-4 calcium, duplicate | calcium response (max-min fluorescence) at 10 µM | AID 677, 2007 | ACh EC80 antagonism; stronger effect = lower value | shares compounds with M1 antag | hit rate 43% among 1,700;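 active = calcium response below the same-plate mean of wells given acetylcholine alone at its 80%-effect dose, minus 3 SD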
mGluR4 antag – human mGluR4 response to M1 antagonist hits, M1 allosteric modulator project, cell-based, antagonist mode, secondary assay 1; shares compounds with M1 antag; CHO-mGluR4 calcium flux, Fluo-4 fluorescence, glutamate EC80; stronger effect = lower value; fluorescence response (max-min) at 10 µM; hit rate 0.9% among 1,700; AID 678, 2007;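 active = fluorescence response below the plate's average for near-maximal glutamate wells, less 3 SD of those wells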;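 also: raw unnormalized fluorescence span taken in the window right after glutamate addition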
Large screens that a line does not name were inactive (follow-up assays come after a bar, where shown).

COc1ccc(OC)c(NC(=O)CSc2nnc(CNc3ccc(F)cc3)o2)c1	none
O=C(Nc1ccc2c(c1)OCO2)C1CCN(S(=O)(=O)Cc2ccccc2)CC1	none
COC(=O)c1ccc(NC(=O)C2CCCO2)cc1 (stereo not given)	none
O=c1cc(CSc2nnnn2-c2ccccc2)nc2nc[nH]n12	M1 antag -2.1 | M1 antag conf inactive | mGluR4 antag inactive
Cc1cc(C)nc(SCC(=O)Oc2ccc3oc(=O)cc(C)c3c2)n1	M1 antag -2.6 (no result: BAP1 block) | M1 antag conf inactive | mGluR4 antag inactive
CCOC(=O)c1cnc2c(C)cccc2c1NCc1ccco1	M1 antag -8.34 (no result: BAP1 block) | M1 antag conf 321 | mGluR4 antag inactive
CCn1c(=O)c(-[n+]2ccccc2)c(O)c2ccccc21	none
CCc1nc2oc(C(=O)c3ccccc3)c(N)c2c2c1COC(C)(C)C2	none
COC(=O)N1CC(c2ccccc2)CC1=O (stereo not given)	M1 antag -2.26 | M1 antag conf inactive | mGluR4 antag inactive
CCC(C)C(=O)N1c2ccccc2C(N(C(=O)COc2ccccc2)c2ccccc2)CC1C (stereo not given)	none (no result: WNV NS2B-NS3 inh, Autofluor 339, M1 antag, A340 absorber, M1 ag)
Cc1cc(C)c2c(CN3CCN(C/C=C/c4ccccc4)CC3)cc(=O)oc2c1	M1 antag -3.6 | M1 antag conf 259 | mGluR4 antag inactive
CSc1nc2ccccc2n1C(=O)NC1CCCCC1	M1 antag -4.3 | M1 antag conf inactive | mGluR4 antag inactive
Clc1cccc(-c2nc3ccccc3c3nc4ccccc4n23)c1	none (no result: WNV NS2B-NS3 inh, Autofluor 339, M1 antag, A340 absorber, M1 ag)
O=C(Oc1ccc(-c2nnco2)cc1)N(c1ccccc1)c1ccccc1	M1 antag -1.57 | M1 antag conf 502 | mGluR4 antag inactive
Cc1csc(NC(=O)c2ccccc2C(=O)O)n1	M1 antag -3 | M1 antag conf inactive | mGluR4 antag inactive
Cc1nc(N)sc1-c1csc(Nc2ccccc2)n1	none
Cc1cccc(N2C(=O)C(Cl)=C(NC3CCCCC3)C2=O)c1C	none (no result: WNV NS2B-NS3 inh, Autofluor 339, M1 antag, A340 absorber, M1 ag)
CCCc1nc(SCC(=O)c2ccc(OC)cc2)c2c(=O)n(C)c(=O)n(C)c2n1	none
Clc1ccc(C=Cc2nc(-c3ccccc3)c3ccccn23)cc1	none (no result: WNV NS2B-NS3 inh, Autofluor 339, M1 antag, A340 absorber, M1 ag)
CC12c3ccccc3C(c3ccccc31)C1C(=O)N(c3ccc(C#N)cc3)C(=O)C12 (stereo not given)	none (no result: WNV NS2B-NS3 inh, Autofluor 339, M1 antag, A340 absorber, M1 ag)
Cc1cc(C)cc(NC2=C(Cl)C(=O)N(c3ccc(Cl)cc3)C2=O)c1	none (no result: WNV NS2B-NS3 inh, Autofluor 339, M1 antag, A340 absorber, M1 ag)
CCC(=O)Nc1ccc(NC(=O)CN2CCCC(C)C2)c(Cl)c1 (stereo not given)	M1 antag -2.8 | M1 antag conf inactive | mGluR4 antag inactive
O=C(c1cc2nc3c(c(C(F)(F)F)n2n1)CCc1ccccc1-3)N1CCN2CCCC2C1 (stereo not given)	M1 antag -3.1 | M1 antag conf 343 | mGluR4 antag inactive
CC(C)n1c(-c2ccco2)csc1=Nc1cccnc1	M1 antag -3.3 | M1 antag conf 471 | mGluR4 antag inactive
CC(C(=O)O)N1C(=O)C2C3CCC(C3)C2C1=O (stereo not given)	none (no result: WNV NS2B-NS3 inh, Autofluor 339, M1 antag, A340 absorber, M1 ag)
Cc1ccc(C2CC(=O)c3cnc(N4CCN(c5ccccc5)CC4)nc3C2)cc1 (stereo not given)	M1 antag -5.81 (not shown: BAP1 block) | M1 antag conf inactive | mGluR4 antag inactive
COc1cc(C2N(c3ccc(F)cc3)C(=O)C3CCCN32)cc(OC)c1OC (stereo not given)	M1 antag -4.4 | M1 antag conf inactive | mGluR4 antag inactive
c1cncc(-c2nc(NCc3ccco3)c3ccccc3n2)c1	M1 antag -2.7 | M1 antag conf 498 | mGluR4 antag inactive
COc1ccccc1C(c1nnnn1C1CCCC1)N1CCN2CCCC2C1 (stereo not given)	M1 antag -3.8 | M1 antag conf 473 | mGluR4 antag inactive
CCN1CCN(Cc2nc3c(c(=O)n(C)c(=O)n3C)n2Cc2cccc3ccccc23)CC1	M1 antag -2.8 | M1 antag conf inactive | mGluR4 antag inactive
CCOc1cc(/C=N/n2cnnc2)ccc1O	none
COC(=O)C1CCN(C(=O)c2cc(OC)c(OC)c(OC)c2)CC1	none
CCOc1cc(C2C(C(=O)OC)=C(C)NC3=C2C(=O)CC(c2ccc(OC)cc2)C3)cc(Br)c1O (stereo not given)	none (no result: WNV NS2B-NS3 inh, Autofluor 339, M1 antag, A340 absorber, M1 ag)
Cn1c(=O)[nH]c(=O)c2c1nc(SCc1ccccc1Cl)n2CCc1ccccc1	none (no result: WNV NS2B-NS3 inh, Autofluor 339, M1 antag, A340 absorber, M1 ag)
CNC(=O)C(O)C(O)C(=O)NC (stereo not given)	none (no result: WNV NS2B-NS3 inh, Autofluor 339, M1 antag, A340 absorber, M1 ag)
O=C(NCCN1CCCCCC1)c1ccc(CS(=O)(=O)c2ccc(Br)cc2)o1	M1 antag -3 | M1 antag conf 470 | mGluR4 antag inactive
O=C(NCC1CCCO1)c1cc(-c2ccccc2)on1 (stereo not given)	none
CC1(C)Nc2ccccc2N(CC(=O)N2CCCCC2)C1=O	M1 antag -1.26 | M1 antag conf inactive | mGluR4 antag inactive
CCCc1cc(=O)oc2cc(OCC(=O)N(C)C)c(Cl)cc12	none (no result: BAP1 block)
CCOc1ccccc1C(=O)Nc1ccc(CC)cc1	none (no result: WNV NS2B-NS3 inh, Autofluor 339, M1 antag, A340 absorber, M1 ag)
COc1ccc(C(=O)Nc2ccc(NC(=O)c3ccc(C(C)(C)C)cc3)cc2)cc1[N+](=O)[O-]	none (no result: WNV NS2B-NS3 inh, Autofluor 339, M1 antag, A340 absorber, M1 ag)
CCCCNC(=O)c1ccccc1C(=O)NCCCC	M1 antag -3.9 | M1 antag conf inactive | mGluR4 antag inactive
CCOC(=O)Nc1ccc2c(c1)N(C(=O)CCN1CCOCC1)c1ccccc1S2=O (stereo not given)	M1 antag -10 | M1 antag conf 55 | mGluR4 antag inactive
C=CCSc1nc(N)c(C(=O)Nc2ccccc2C)cc1C(N)=O	M1 antag -3 | M1 antag conf inactive | mGluR4 antag inactive
C=CCc1ccc(OCC(O)CN2CCCCC2C)c(OC)c1 (stereo not given)	M1 antag -2.5 | M1 antag conf inactive | mGluR4 antag inactive

Screening data as filed in PubChem.
